Measurements published in PubChem BioAssay (NCI).
The panel holds about 79,000 compounds, 15% with a hit somewhere; the sample as a whole holds those more often. Values without a mark were called inactive. Calls of active or inactive are those of the source. Cut-off read from the data, not from the text of the source: active = growth inhibition above about 70%; inactive = the rest. Where a SMILES comes first, the peptide text is derived from it. [ ]: non-standard residue; d: D form. The star is where a group is joined. Hyp = O=C(O)[CH]1C[CH](O)CN1; Cbz = O=C(OCc1ccccc1)*

assay: NCI Yeast Anticancer Drug Screen. Data for the mec2-1 strain (AID 157); details: S. cerevisiae mec2-1 strain, at 50.0 µM, active compounds read high
How it was run: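 Growth inhibition is read against vehicle-treated controls after compound exposure of the mec2-1 yeast strain, which is defective in DNA damage repair or cell cycle control.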

Structure (SMILES)	growth inhibition
CCOC(=O)C1CN(C2CCCCC2)CCC1=O (stereo not drawn)	-26.6%
O=C1/C(=C/c2cccs2)CCc2ccccc21	-12.4%
C=CCOc1cc(=O)[nH]c2ccccc12	-4.4%
CCOC(=O)c1ccccc1[N+](=O)[O-]	23.4%
O=C1OCCC2(CCN(Cc3ccccc3)CC2)O1	9.35%
CCCCC1CCC(C(=O)O)=NC1 (stereo not drawn)	6.7%
CC(C(=O)O)C1(O)CCCCC1 (stereo not drawn)	-13.9%
COc1ccc2c(c1)CCC1C(=O)NN=C21 (stereo not drawn)	-4.1%
CC(=O)N1OCCc2ccccc21	-0.15%
NC(=O)CNC(=O)C1CC(O)CN1C(=O)C1CCCN1C(=O)OCc1ccccc1 (stereo not drawn) (Cbz-Pro-[Hyp]-Gly-NH2; configuration not given here)	1.1%
CCCc1c(O)ccc(C)c1C	2.5%
c1ccc(C(c2ccccc2)c2cc(-c3cc(C(c4ccccc4)c4ccccc4)[nH]n3)n[nH]2)cc1	21.4%
O=C(O)CSC(=S)c1ccccc1	19.8%
Cn1c(=N)n(CC(=O)NC23CC4CC(CC(C4)C2)C3)c2ccccc21	-15.4%
O=C1C(N=Nc2ccc(S(=O)(=O)Nc3ccccn3)cc2)C(=O)N(c2ccccc2)C(=S)N1c1ccccc1	6.1%
O=C(O)C(O)(O)C(O)(O)C(=O)O	-22.6%
CCCCCCCCCCCCCCCCCCS	-25.3%
O=c1[nH]cc(COCC(O)CO)c(=O)[nH]1 (stereo not drawn)	-10.7%
Cc1c2c(cc3c1[nH]c1ccccc13)C(=O)c1ccccc1C2=O	68.5%
Cc1ccc(Cl)cc1NC(=O)C(Br)C(Br)C(=O)O (stereo not drawn)	99.4% (active)
Cc1ccc(S(=O)(=O)/N=C/C=P(c2ccccc2)(c2ccccc2)c2ccccc2)cc1	7.45%
COc1ccc(C=Nc2ccc([N+](=O)[O-])cc2O)cc1	2.7%
O=C1C=C(Sc2ccccc2)c2nccc3c2c1nc1ccccc13	7.6%
O=C(C[n+]1ccccc1)NNC(=O)/C(=C/c1ccc2c(c1)OCO2)NC(=O)c1ccccc1	3.4%
CC(=O)C1=C(C)N2C(=NC3=C(CCc4ccccc43)C2c2ccc(F)cc2)S1 (stereo not drawn)	-23.9%
Cn1c(=O)c2c(nc(Cl)n2Cc2ccccc2)n(C)c1=O	5.1%
Cc1ccc(S(=O)OCC23CC4CC(CC(C4)C2)C3)cc1 (stereo not drawn)	1.6%
CCCNC(=O)/C=C/C(=O)NCCC	-0.8%

assay: NCI Yeast Anticancer Drug Screen. Data for the sgs1 mgt1 strain (AID 161);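 note: 0% = growth of cultures given vehicle only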; details: S. cerevisiae sgs1 mgt1 strain, at 50.0 µM, active compounds read high
How it was run: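 This yeast growth screen uses a strain with defined DNA-repair lesions; compound-treated growth is compared with vehicle-treated growth.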

Structure (SMILES)	growth inhibition
CN1CCCNCCN(CCc2ccccn2)CCCN(C)CC1	-12.5%
CC(C)(c1ccc(O)c([N+](=O)[O-])c1)c1ccc(O)c([N+](=O)[O-])c1	-4.6%
CCOC(=O)C(NC(=O)C(CCCCNP(=O)(OCC)OCC)NC(=O)C(C)NC(C)=O)C(C)C (stereo not drawn)	-8.4%
CC(=O)Nc1cc(C)cc(Br)c1	-10.1%
O=C(O)COc1ccccc1OCC(=O)O	-8.6%
CC(=O)CC(C)(C)c1cc(CC(C)(C)C(N)=O)on1	17.4%
CCOC(=O)C(C#N)=C1c2ccccc2Oc2ccccc21	-2%
CN1NC(c2ccc(Cl)cc2)=C(C#N)C(=O)CC1c1ccccc1 (stereo not drawn)	-5.05%
CN(C)c1nc(N(C)C)c2cnn(C)c2n1	20.9%
Cc1ccc(Nc2nc(C)c(C(=O)C/C(=N/NC(N)=S)C(=O)Nc3cc(Cl)cc(Cl)c3)s2)cc1	15.6%
OCn1c2ccccc2c2ccccc21	33.7%
CCCCn1cc(C(=O)O)c(=O)c2c3sccc3ccc21	-8.95%
CCOC(=O)C1CN(C2CCCCC2)CCC1=O (stereo not drawn)	4.85%
O=C1/C(=C/c2cccs2)CCc2ccccc21	6.05%
C=CCOc1cc(=O)[nH]c2ccccc12	-0.9%
CCOC(=O)c1ccccc1[N+](=O)[O-]	8.7%
O=C1OCCC2(CCN(Cc3ccccc3)CC2)O1	25.4%
CCCCC1CCC(C(=O)O)=NC1 (stereo not drawn)	25.1%
CC(C(=O)O)C1(O)CCCCC1 (stereo not drawn)	-8.4%
COc1ccc2c(c1)CCC1C(=O)NN=C21 (stereo not drawn)	-5.6%

Structure (SMILES)	growth inhibition
CC(=O)N1OCCc2ccccc21	-6.65%
NC(=O)CNC(=O)C1CC(O)CN1C(=O)C1CCCN1C(=O)OCc1ccccc1 (stereo not drawn) (Cbz-Pro-[Hyp]-Gly-NH2; configuration not given here)	1.55%
CCCc1c(O)ccc(C)c1C	1.1%
c1ccc(C(c2ccccc2)c2cc(-c3cc(C(c4ccccc4)c4ccccc4)[nH]n3)n[nH]2)cc1	-7.55%
O=C(O)CSC(=S)c1ccccc1	4%
Cn1c(=N)n(CC(=O)NC23CC4CC(CC(C4)C2)C3)c2ccccc21	-26.9%
O=C1C(N=Nc2ccc(S(=O)(=O)Nc3ccccn3)cc2)C(=O)N(c2ccccc2)C(=S)N1c1ccccc1	8.25%
O=C(O)C(O)(O)C(O)(O)C(=O)O	-4%
CCCCCCCCCCCCCCCCCCS	-7.85%
O=c1[nH]cc(COCC(O)CO)c(=O)[nH]1 (stereo not drawn)	-43.9%
Cc1c2c(cc3c1[nH]c1ccccc13)C(=O)c1ccccc1C2=O	75.8% (active)
Cc1ccc(Cl)cc1NC(=O)C(Br)C(Br)C(=O)O (stereo not drawn)	99.5% (active)
Cc1ccc(S(=O)(=O)/N=C/C=P(c2ccccc2)(c2ccccc2)c2ccccc2)cc1	-22.1%
COc1ccc(C=Nc2ccc([N+](=O)[O-])cc2O)cc1	12.1%
O=C1C=C(Sc2ccccc2)c2nccc3c2c1nc1ccccc13	20.4%
O=C(C[n+]1ccccc1)NNC(=O)/C(=C/c1ccc2c(c1)OCO2)NC(=O)c1ccccc1	-13.7%
CC(=O)C1=C(C)N2C(=NC3=C(CCc4ccccc43)C2c2ccc(F)cc2)S1 (stereo not drawn)	-15.4%
Cn1c(=O)c2c(nc(Cl)n2Cc2ccccc2)n(C)c1=O	-14.6%
Cc1ccc(S(=O)OCC23CC4CC(CC(C4)C2)C3)cc1 (stereo not drawn)	-1.05%
CCCNC(=O)/C=C/C(=O)NCCC	-1.55%
